Results on 14 molecules are retold here after article PMC12136788.

T1: UNK ZnF1-6 (called full-length) (human, UniProt Q9C0B0 30-357)
T1 sequence: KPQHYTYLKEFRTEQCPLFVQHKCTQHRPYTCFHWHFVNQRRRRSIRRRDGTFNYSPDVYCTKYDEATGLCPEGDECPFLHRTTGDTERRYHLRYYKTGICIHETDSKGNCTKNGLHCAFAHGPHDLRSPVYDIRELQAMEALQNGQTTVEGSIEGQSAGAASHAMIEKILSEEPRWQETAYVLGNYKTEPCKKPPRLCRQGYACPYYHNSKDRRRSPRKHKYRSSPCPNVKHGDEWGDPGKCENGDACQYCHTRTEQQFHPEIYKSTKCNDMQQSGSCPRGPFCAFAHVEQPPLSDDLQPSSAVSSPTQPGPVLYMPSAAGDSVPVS

B1: chr19:582815:582998:+|CDS_3pUTR|ENSG00000172270|msi1_unk|total|mutant (ssRNA)
RNA: GGGAGUUCUACAGUCCGACGAUCUCAUACACUUCCUUCUUUUUUAAAAAAGUUGGGUUUUCUCCAUUCAGGAUUCUGUUCCUCCGGUUUUUUUCCUUCUGAAGUGUUUCACGAGAGCCCGGGAGCUGCUGCCCUGCGGCCCCGCAACAGAGGAUUGAGCAUCA
B2: ENSG00000165868:stop:overlap|stop_codon|ENSG00000165868|stop_codon|NA|stop_codon (ssRNA)
RNA: GGGAGUUCUACAGUCCGACGAUCAGCAGCCGGCCAAGCAGUUCAUGAGACAAGCUGCCUACCAGGCGGACCCUAUGGAUCUUUAGGAGUAGAUUAUGAGUUCGAAAAACUUCUGUAUAAAAUAUUUGGAGAGGAUUUUAUUGACAACAGAGGAUUGAGCAUCA
B3: ENSG00000124766:be:win_601|CDS|ENSG00000124766|bound_else_gene|NA|bound_elsewhere_windowed (ssRNA)
RNA: GGGAGUUCUACAGUCCGACGAUCUCCAAAGUGGCGGGCGGCGCGGGCGGUGGGGUUAGCAAACCGCACGCCAAGCUCAUCCUGGCAGGCGGCGGCGGCGGCGGGAAAGCAGCGGCUGCCGCCGCCGCCUCCUUCGCCGCCGAACAACAGAGGAUUGAGCAUCA
B4: ENSG00000136451:be:win_2501|3pUTR|ENSG00000136451|bound_else_gene|NA|bound_elsewhere_windowed (ssRNA)
RNA: GGGAGUUCUACAGUCCGACGAUCUCCCAAUCAGAGCCUGUUGAUAUUACAACAGGGACAGAUGUGUUAGUUGCUCACUAGAGUUUAUGUCUUAUAUUAAAUUGUAUACAGUUUUUAUUCUAACCACUAACUAGGUAGUGUAUGCAACAGAGGAUUGAGCAUCA
B5: chr7:6403584:6403671:+|3pUTR|ENSG00000136238|msi1_unk|FALSE|overlapping (ssRNA)
RNA: GGGAGUUCUACAGUCCGACGAUCUUUUCUAGUAACUAGGUGUAAAAAUCAUGUGUUGCAGCUUUAUAGUUUUUAAAAUAUUUUAGAUAAUUCUUAAACUAUGAACCUUCUUAACAUCACUGUCUUGCCAGAUUACCGACACUGCAACAGAGGAUUGAGCAUCA
B6: chr2:48379045:48379146:+|3pUTR|ENSG00000170802|unk|FALSE|unique (ssRNA)
RNA: GGGAGUUCUACAGUCCGACGAUCCCUUAUCCUCUUUUCUGAUGUAGCAUAAAAAUUGUCCCGGUUUGAGUUAUAACUGCCAGUAGAUGACCAGUCACAAGUGAACCACUUCUCAGUUGCCAAUCUUUGCUCAUAUUAAAAACACAACAGAGGAUUGAGCAUCA
B7: chr12:76028505:76028606:-|3pUTR|ENSG00000139289|msi1|FALSE|unique (ssRNA)
RNA: GGGAGUUCUACAGUCCGACGAUCAAGUCUUGGUCAGUAUUUUUCCAGCAUUUAAAUUGAAACGGUCAGUAUUAGACCACUGCUAGGUUAUGUAGUCAAGAAAUAAAAAUAGAAUUACAUGCUACAGAUGUCUUUAUUCUCCUUCAACAGAGGAUUGAGCAUCA
B8: chr3:160434497:160434598:+|3pUTR|ENSG00000113810|msi1|FALSE|bound_elsewhere (ssRNA)
RNA: GGGAGUUCUACAGUCCGACGAUCUUUAUGAUAGGUUUAUCCGGGUACUAAAUGCAUUUCAACUUGAUAGUUUCAACUUAUGAUAGGUUUACCAGGAUGUAGUCCCACUGUUGAGGAGCAUCUAUUUAGGGGUUAAUUACUUUACAACAGAGGAUUGAGCAUCA
B9: ENSG00000136451:be:win_2551|3pUTR|ENSG00000136451|bound_else_gene|NA|bound_elsewhere_windowed (ssRNA)
RNA: GGGAGUUCUACAGUCCGACGAUCUCACUAGAGUUUAUGUCUUAUAUUAAAUUGUAUACAGUUUUUAUUCUAACCACUAACUAGGUAGUGUAUGCCCCUUCAGAACAUGCAGAGUGUAUCUUUUUUUAAAUUUCUCCUUCCGUUCAACAGAGGAUUGAGCAUCA
B10: chr1:150647640:150647741:-|3pUTR|ENSG00000143457|unk|FALSE|unique (ssRNA)
RNA: GGGAGUUCUACAGUCCGACGAUCAGAUUCAAUUACCUGGAUGUCAAAGUCCUAGAGCCAGAAAUAUAUUCUCUCAUCCCUCUUAGCAUUCUCUUGCUCCCUCAUUCACUAGGGCAAAUGUCUAAAUGAAGAAAAGUCUCUCUCCAACAGAGGAUUGAGCAUCA
B11: chr1:109062613:109062715:-|3pUTR|ENSG00000197780|unk|total|mutant (ssRNA)
RNA: GGGAGUUCUACAGUCCGACGAUCAGUUCUGAAUACACAGGUUUUGUGUGUAUUUACUCUAUGUAUUAAAUUAUUAUUGCCCUCCGUUUAAAGUAAGGAUUACAAUUGGAUUUAAGCCGAUCACUGAAUGUUAUUGUUUAUGAACAACAGAGGAUUGAGCAUCA
B12: chrX:80717640:80717741:-|CDS|ENSG00000165288|msi1|FALSE|unique (ssRNA)
RNA: GGGAGUUCUACAGUCCGACGAUCCUGAGAAGUCCAAACAUGGACAUAUCUUCUUCCCCAAACAUCAGGCUUCGAAGACAUAGUAGUCAAAUUGAAGGUGUUAGACAAAUGCAUAACAAUGCUCCUCGGAGCCAGAUGGCCACUCAACAGAGGAUUGAGCAUCA
B13: chr6:37331633:37331734:+|3pUTR|ENSG00000065491|unk|FALSE|unique (ssRNA)
RNA: GGGAGUUCUACAGUCCGACGAUCCCGUUCCCCUUCUGCCCCAGUCUGAGCCAGUGAGGGGUAGCUUUUUAAAACCAUUAUUCUAGAUGGAGGAGGCACUGAUGCUUGUAACUCUGGAAAGAGGCCUACACCCAAGGGCUAGGACAACAGAGGAUUGAGCAUCA
B14: chr9:91409354:91409467:-|CDS|ENSG00000165030|unk|total|mutant (ssRNA)
RNA: GGGAGUUCUACAGUCCGACGAUCAAUGAAAGACAGUGGCUACAAAGUUUCUGACCCAGAGAACUUGUAUUUGAAGCAGGGGACCGCAAACUUAUCUGCAGAGGUUGUCUCACUCAAGAGACUUACCGCCACACAACCAAUCUCCAACAGAGGAUUGAGCAUCA

Over roughly 5,800 sequences, “enrichment r” has its median near 0.68; the highest 2% begin near 11. The entries come from a sample that favours the highest values as a whole.

The target of the assay is T1, UNK ZnF1-6 (called full-length). As to the kind of experiment: nsRBNS (natural sequence RNA bind-n-seq); RBNS binding buffer (assumed for nsRBNS): 25 mM Tris pH 7.5, 150 mM KCl, 3 mM MgCl2, 0.01% Triton X-100, 500 ug/ml BSA, 20 U/ml SUPERase-In, 4 C; UNK is unkempt and MSI1 is Musashi-1; names of the RNAs are library labels; protein concentration not given here; high values mean tight binding.
With B1, the binding signal stood at 0.504 enrichment R.

In turn, B2 showed a binding signal of 0.728 enrichment R.

Molecule B3 yielded a binding signal of 0.449 enrichment R.

For B4, the binding signal was found to be 12.3 enrichment R.

Turning to B5, the binding signal is 3.16 enrichment R.

Take B6: the binding signal worked out at 0.685 enrichment R.

In turn, B7 had a binding signal of 0.83 enrichment R.

In the case of B8, the binding signal was 2.3 enrichment R.

B9 yielded a binding signal of 11.6 enrichment R.

As for B10, the binding signal was found to be 0.623 enrichment R.

On to B11, for which the binding signal was determined as 0.999 enrichment R.

Turning to B12, the binding signal is 0.592 enrichment R.

Regarding B13, the binding signal was 2.05 enrichment R.

B14: the binding signal was 0.615 enrichment R.
